This note sets out measurements from PubChem BioAssay (NCATS).

Molecules are shown by their SMILES. Records with an inconclusive call do not appear. Where a call stands in place of a potency, no number is given. Active and inactive are the calls of the source. Calls follow the shape of the dose curve; as a rule, active = well fitted cell-killing curve with a large enough effect; inconclusive = small, poorly fitted or top-dose-only effect, or effect the other way; inactive = no such curve, though single readings can be large or run the other way. Non-standard residues stand in square brackets, D forms with d. Residues, ends and D or L forms follow the SMILES beside them. *: point of attachment. Sta = CC(C)C[C@H](N)[C@@H](O)CC(=O)O; Isovaleryl = CC(C)CC(=O)*
Potency is read from the fitted curve at half-maximal effect.

The experiment is described as follows: Quantitative High-Throughput drug screen in 47 multiple myeloma cell lines against the NCATS MIPE library collection: OCIMY1_PLB cell viability assay (AID 1918979). Also: nearly all actives have a fitted effect of over 35% in size. The following applies: OCI-MY1 myeloma viability, CellTiter-Glo ATP, 48 h; series mostly up to 45.8 µM. The text has this:
PI: Beverly A. Mock Ph.D.
Laboratory of Cancer Biology and Genetics,
Center for Cancer Research, National Cancer Institute,
National Institute of Health, Bethesda, Maryland
Drug resistance and disease progression are common in multiple myeloma (MM) patients, underscoring the need for new therapeutic combinations. […] We hypothesized that effective combinations would reduce MYC expression and enhance p16 activity. […] These preclinical data identify potentially useful drug combinations for evaluation in drug-resistant MM and reveal potential mechanisms of combined drug sensitivity.
Described herein is the primary MIPE qHTS used to cherrypick compounds. Validated compounds were then further tested for potential synergistic activiy.
[1] Peat TJ, Gaikwad SM, Dubois W, Gyabaah-Kessie N, Zhang S, Gorjifard S, Phyo Z, Andres M, Hughitt VK, Simpson RM, Miller MA, Girvin AT, Taylor A, Williams D, D'Antonio N, Zhang Y, Rajagopalan A, Flietner E, Wilson K, Zhang X, Shinn P, Klumpp-Thomas C, McKnight C, Itkin Z, Chen L, Kazandijian D, Zhang J, Michalowski AM, Simmons JK, Keats J, Thomas CJ, Mock BA. Drug combinations identified by high-throughput screening promote cell cycle transition and upregulate Smad pathways in myeloma. Cancer Lett. 2023 Aug 1;568:216284. doi: 10.1016/j.canlet.2023.216284. Epub 2023 Jun 24. PMID: 37356470; PMCID: PMC10408729.
SEQUENCE No. (e.g., 1, 2, 3, etc.); […] (e.g., Cells, Incubation, Reagent, etc.); VALUE and DESCRIPTION.
1; Cells; 5 uL; white, solid bottom 1536-well Greiner assay plate.
2; Compounds; 23 nL; Kalypsis pin tool (Wako USA) equipped with a 1536-well pin head to transfer to the assay plates.
3; Incubation; 48 hours; 37C incubation.
4; Reagent;5uL; CellTiter Glo (Promega).
5; Detector; 425V; Luminescence; Viewlux PerkinElmer.
NOTES (numbers refer to Sequence numbers above)
1. The cell-based screening methods employed in this study were like those previously published. Briefly, the corresponding myeloma cell lines were screened in 1,536-well plates with 500 cells, 5-uL per well for inhibition of cell viability (assessed by measuring ATP levels with CellTiterGlo).
2. NCATS MIPE 4.0 library of approved and investigational drugs were added using the Kalypsis pin tool. Wells treated with DMSO only for 100% viability and media only for 0% viability were used as controls.
3. The assay plates were covered and incubated for 48 hours in a 37C, 5% CO2 incubator with controlled humidity.
4. After 48 hours, CellTilter-GloTM luminescent substrate mix (Promega) reagent was added to the assay plate and plates we incubated for 5 min at room temperature.
5. Signal was measured as median relative luminescence units on a ViewLux (PerkinElmer) multiplate reader.
[1] Heske CM, Davis MI, Baumgart JT, Wilson K, Gormally MV, Chen L, Zhang X, Ceribelli M, Duveau DY, Guha R, Ferrer M, Arnaldez FI, Ji J, Tran HL, Zhang Y, Mendoza A, Helman LJ, Thomas CJ. Matrix Screen Identifies Synergistic Combination of PARP Inhibitors and Nicotinamide Phosphoribosyltransferase (NAMPT) Inhibitors in Ewing Sarcoma. Clin Cancer Res. 2017 Dec 1;23(23):7301-7311. doi: 10.1158/1078-0432.CCR-17-1121. Epub 2017 Sep 12. PMID: 28899971; PMCID: PMC6636827.
Consider `CC[C@]1(O)C[C@H]2CN(CCc3c([nH]c4ccccc34)[C@@](C(=O)OC)(c3cc4c(cc3OC)N(C=O)[C@H]3[C@@](O)(C(=O)OC)[C@H](OC(C)=O)[C@]5(CC)C=CCN6CC[C@]43[C@@H]65)C2)C1`, for which the Potency is 0.059 µM (active).

Consider `CCN(CCO)CCCC(C)Nc1ccnc2cc(Cl)ccc12` (stereo not given), for which the Potency result was “inactive”.

Regarding `COc1ccccc1N1CCN(CCN(C(=O)C2CCCCC2)c2ccccn2)CC1`, the Potency entry is “inactive”.

Turning to `Cc1ccc(C(=O)c2cc(O)c(O)c([N+](=O)[O-])c2)cc1`, the Potency entry is “inactive”.

For the compound `CC(S)C(=O)NCC(=O)O` (stereo not given), the Potency result is “inactive”.

On to `O=C(c1ccccc1)c1ccc2n1CCC2C(=O)O` (stereo not given), for which the Potency entry was “inactive”.

For the compound `Oc1ccc2ccccc2c1SSc1c(O)ccc2ccccc12`, the Potency is 20.9 µM (active).

On to `CC(C)(S)[C@@H](N)C(=O)O`, for which the Potency entry was “inactive”.

For the compound `CN(C)c1ccc(O)c2c1C[C@H]1C[C@H]3[C@H](N(C)C)C(=O)C(C(N)=O)=C(O)[C@@]3(O)C(=O)C1=C2O`, the Potency was 18.7 µM (active).

`COC(=O)C1=C(C)NC(C)=C(C(=O)OC(C)C)C1c1cccc2nonc12` (stereo not given): the Potency entry was “inactive”.

Turning to `COc1cc2nc(N3CCN(C(=O)C4CCCO4)CC3)nc(N)c2cc1OC` (stereo not given), the Potency entry is “inactive”.

For `CC(C)c1ccc2c(c1)c(SC(C)(C)C)c(CC(C)(C)C(=O)O)n2Cc1ccc(Cl)cc1`, the Potency result is “inactive”.

On to `CC1Cc2ccccc2N1NC(=O)c1ccc(Cl)c(S(N)(=O)=O)c1` (stereo not given), for which the Potency entry is “inactive”.

Consider `CC(C)CC(=O)N[C@H](C(=O)N[C@H](C(=O)N[C@@H](CC(C)C)[C@@H](O)CC(=O)N[C@@H](C)C(=O)N[C@@H](CC(C)C)[C@@H](O)CC(=O)O)C(C)C)C(C)C` (Isovaleryl-VV[Sta]A[Sta]-OH), for which the Potency result was “inactive”.

`Cc1cccc(-c2[nH]ncc2-c2ccc3ncccc3n2)n1`: the Potency result is “inactive”.

As to `COC(=O)C1=C(C)NC(C)=C(C(=O)OCCCN2CCC(c3ccccc3)(c3ccccc3)CC2)C1c1cccc([N+](=O)[O-])c1` (stereo not given), the Potency entry was “inactive”.

As for `Nc1ccc(S(N)(=O)=O)cc1`, the Potency result was “inactive”.

Take `N[C@@H](Cc1cc(I)c(Oc2cc(I)c(O)c(I)c2)c(I)c1)C(=O)O`: the Potency entry was “inactive”.

Take `Cc1cc(O)c2c(c1)C(=O)c1cc(O)cc(O)c1C2=O`: the Potency entry is “inactive”.

As to `CN(C)CCCC1(c2ccc(F)cc2)OCc2cc(C#N)ccc21` (stereo not given), the Potency result was “inactive”.

On to `Clc1ccc2c(N3CCN(CCCN4CCN(c5ccnc6cc(Cl)ccc56)CC4)CC3)ccnc2c1`, for which the Potency entry was “inactive”.

For `CCOC(=O)C(C)Oc1cccc2c(=O)n(CC(=O)Nc3ccc4c(c3)OCCO4)ccc12` (stereo not given), the Potency result was “inactive”.

Consider `NNc1nncc2ccccc12`, for which the Potency entry is “inactive”.

As to `Cc1cc(C2CCCCC2)n(O)c(=O)c1`, the Potency was 16.6 µM (active).

`CCC1=C(C)CN(C(=O)NCCc2ccc(S(=O)(=O)NC(=O)NC3CCC(C)CC3)cc2)C1=O` (stereo not given): the Potency result is “inactive”.

In the case of `O=C(O)c1cn(-c2ccc(F)cc2)c2cc(N3CCNCC3)c(F)cc2c1=O`, the Potency result was “inactive”.

In the case of `Cn1c(NCCN(CCO)CCCc2ccc([N+](=O)[O-])cc2)cc(=O)n(C)c1=O`, the Potency entry is “inactive”.

On to `O=C(O)CCNC(=O)c1ccc(N=Nc2ccc(O)c(C(=O)O)c2)cc1`, for which the Potency result is “inactive”.

For `O=C1c2c(O)cc(O)cc2OC(c2ccc(O)c(O)c2)C1O` (stereo not given), the Potency entry was “inactive”.

Turning to `CC(=O)NC[C@H]1CN(c2ccc(N3CCOCC3)c(F)c2)C(=O)O1`, the Potency result was “inactive”.

As for `O=C(CS(=O)Cc1ccco1)NCC=CCOc1cc(CN2CCCCC2)ccn1` (stereo not given), the Potency entry was “inactive”.

For the compound `O=C1c2ccccc2-c2n[nH]c3cccc1c23`, the Potency entry was “inactive”.

Turning to `CCCCC(CC)COC(=O)C(C#N)=C(c1ccccc1)c1ccccc1` (stereo not given), the Potency entry was “inactive”.

As for `O=c1c(O)c(-c2ccc(O)cc2O)oc2cc(O)cc(O)c12`, the Potency entry is “inactive”.

For the compound `Nc1cc(C(Cl)=C(Cl)Cl)c(S(N)(=O)=O)cc1S(N)(=O)=O`, the Potency entry is “inactive”.

On to `CNC[C@@H](O)[C@@H](O)[C@H](O)[C@H](O)CO`, for which the Potency result was “inactive”.

In the case of `O=c1ccc2ccc(O)c(O)c2o1`, the Potency result was “inactive”.

For the compound `CC1(C)NC(=O)N(c2ccc([N+](=O)[O-])c(C(F)(F)F)c2)C1=O`, the Potency result is “inactive”.

With `CN(C)[C@@H](CCOc1cccc2ccccc12)c1ccccc1`, the Potency entry was “inactive”.

Take `c1cnc2cc3c(cc2n1)C1CNCC3C1`: the Potency entry is “inactive”.
